Structures are written as SMILES. The whole screen tested about 1,200 compounds, of which about 360 (30%) were called active. No rule for the calls is given here. The list is a sample of the results. Measured potencies and affinities stand elsewhere.

The assay can be described thus: bacterial growth inhibition, dose response, counter-screen, BacTiter-Glo luminescence, cherry-picked samples (AID 504843).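 Also: growth measured after 8 h incubation at 30 °C.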 To be noted: BacTiter-Glo ATP luminescence; series mostly up to 15 µM. (In general: A counterscreen serves to expose hits that act by an unwanted route or on another target.)
On to `CCOc1ccc(-c2cn(-c3ccc(OC)cc3)c(SC)n2)cc1`, for which the call was inactive.
The same measure for `COC(=O)C1=CN(C(C)C)C=C(C(=O)OC)C1c1cccc(OC)c1`: “inactive”; for `COc1cccc(NC(=O)Nc2cnccn2)c1`: “inactive”; for `CCOc1ccc2[nH]c(C)c(CN3CCCCC3)c(=O)c2c1`: “inactive”.
`CCSC1=C(C#N)C(c2ccc(Cl)cc2)C2=C(CCCC2=O)N1` (stereo unspecified): the call was inactive.
The same measure for `CC(C)N1C(=O)NC2(c3ccccc3)N(C)C(=O)N(C)C12c1ccccc1` (stereo unspecified): “inactive”.
The same measure for `O=C(N1CCCC1)C12CC3CC(C1)CC(C(=O)N1CCCC1)(C3)C2`: “inactive”; for `CN(C)c1ccc(C(=O)C(O)c2ccc(C(C)(C)C)cc2)cc1` (stereo unspecified): “inactive”.
On to `CN(C)S(=O)(=O)n1cc(/C=C(\NC(=O)c2ccccc2F)C(=O)N2CCOCC2)c2ccccc21`, for which the outcome was inactive.
In the case of `O=C(NCc1ccc2c(c1)OCO2)c1c(O)c2cccc3c2n(c1=O)CCC3`, the result was inactive.
As for `CCOc1ccccc1NC(=O)NCc1ccc2c(c1)OCO2`, the result was inactive.
The same measure for `COCCNc1nc(N)c([N+](=O)[O-])c(NCC2CCCO2)n1` (stereo unspecified): “inactive”; for `Cn1ccc(=Nc2ccc(NC(=O)c3ccc(N=c4ccn(C)c5ccc([N+](=O)[O-])cc45)cc3)cc2)cc1`: “inactive”; for `Clc1ccccc1CSc1nnc(-c2cccnc2)n1Cc1ccco1`: “inactive”.
The same measure for `Cc1cc(=O)[nH]c(SCC(=O)NCc2ccc3c(c2)OCO3)n1`: “inactive”; for `N=C(N)c1ccc(/C=C/c2ccc(C(=N)N)cc2O)cc1`: “inactive”.
Consider `O=C(Nc1ccc2c(c1)OCCO2)c1ccc(Cl)c(S(=O)(=O)N2CCCCC2)c1`, for which the result was inactive.
The same measure for `O=C(C1CCCN(S(=O)(=O)c2cccnc2)C1)N1CCn2c1nc1ccccc12` (stereo unspecified): “inactive”; for `Cc1c(NC(=O)Nc2ccccc2)cccc1[N+](=O)[O-]`: “inactive”; for `CCOC(=O)c1sc(C)c2c1NC(C)(c1ccccc1)NC2=O` (stereo unspecified): “inactive”.
As for `COc1ccc(CN2CSC(=S)N(Cc3ccccc3)C2)cc1`, the compound was called inactive.
Turning to `CC(C)(C)c1nnc(NC(=O)NS(=O)(=O)c2ccccc2)s1`, the result was inactive.
The same measure for `Cc1nc(Nc2ccc(Cl)cc2Cl)sc1C(=O)Nc1ccccc1`: “inactive”.
As to `O=C(NCc1cccnc1)C(=O)NCC1OCCN1S(=O)(=O)c1ccc(F)cc1` (stereo unspecified), the result was inactive.
Take `Cc1cc(C(=O)NNC(=O)c2ccc(F)cc2)c(C)s1`: the compound was classed as inactive.
As to `O=C(c1n[nH]c2ccccc12)N1CCOCC1`, the compound was classed as inactive.
The same measure for `CCN(CC)CC(=O)N(CC(=O)Nc1c(C)cc(C)cc1C)C1CCCCC1`: “inactive”; for `CCCCN(C)C(=O)c1cc2cc([N+](=O)[O-])cc(OC)c2oc1=O`: “inactive”.
As to `CCOC(=O)c1sc(Nc2nc3ccc(OC)cc3s2)cc1C`, the compound was called inactive.
Take `COc1ccc(S(=O)(=O)N2CCC(C(=O)NCc3cccnc3)CC2)cc1OC`: the compound was called inactive.
In the case of `COc1ccc(OC)c(NC(=O)NCc2cccnc2)c1`, the compound was classed as inactive.
